Binding signal data for 2 sequences are collected here from publication PMC7862700, “An all-to-all approach to the identification of sequence-specific readers for epigenetic DNA modifications on cytosine”.

What all share (experiment): DAPPL (digital affinity profiling via proximity ligation, sequencing); 10 mM Tris-HCl pH 7.5, 50 mM NaCl, 1 mM DTT, 4% glycerol, room temperature, 30 min; GST-TFs on glutathione beads, 16-mer random dsDNA library, 0.1% formaldehyde crosslink after washing; high values mean tight binding
Holding throughout (details): protein: recombinant; tags: N-terminal GST; dsDNA, one strand shown

One experiment deals with T1, FLI1 (Homo sapiens, UniProt Q01543 1-452).
T1 sequence: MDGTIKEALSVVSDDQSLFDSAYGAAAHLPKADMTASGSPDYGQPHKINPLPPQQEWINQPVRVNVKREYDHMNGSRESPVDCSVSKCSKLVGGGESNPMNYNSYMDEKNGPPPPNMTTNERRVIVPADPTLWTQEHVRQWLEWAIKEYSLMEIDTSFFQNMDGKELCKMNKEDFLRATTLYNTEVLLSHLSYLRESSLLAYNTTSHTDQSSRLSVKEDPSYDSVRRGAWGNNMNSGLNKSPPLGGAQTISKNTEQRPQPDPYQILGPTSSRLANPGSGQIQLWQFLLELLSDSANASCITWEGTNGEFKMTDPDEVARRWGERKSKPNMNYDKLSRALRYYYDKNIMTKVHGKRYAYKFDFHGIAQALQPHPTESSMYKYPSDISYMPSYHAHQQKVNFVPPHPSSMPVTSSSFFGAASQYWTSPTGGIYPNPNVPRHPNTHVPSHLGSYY
The procedure, abridged: (§1)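 Binding signal is defined as a hexamer's read frequency for one factor over its frequency for the tag-only sample. To obtain reads, GST-fused human transcription factors were expressed in yeast, captured on glutathione beads, barcoded with DNA and pooled with that sample. Pools met 200 nmole of a 16-mer random double-stranded DNA library in Tris/NaCl/DTT/glycerol buffer for 30 min at room temperature before washing, 0.1% formaldehyde crosslinking, proximity ligation (BsaI/T4 ligase, 1 h, 37 °C), PCR and Illumina NextSeq500 sequencing.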

A further experiment has as its target T2, ELK1 (Homo sapiens, UniProt P19419 1-428).
T2 sequence: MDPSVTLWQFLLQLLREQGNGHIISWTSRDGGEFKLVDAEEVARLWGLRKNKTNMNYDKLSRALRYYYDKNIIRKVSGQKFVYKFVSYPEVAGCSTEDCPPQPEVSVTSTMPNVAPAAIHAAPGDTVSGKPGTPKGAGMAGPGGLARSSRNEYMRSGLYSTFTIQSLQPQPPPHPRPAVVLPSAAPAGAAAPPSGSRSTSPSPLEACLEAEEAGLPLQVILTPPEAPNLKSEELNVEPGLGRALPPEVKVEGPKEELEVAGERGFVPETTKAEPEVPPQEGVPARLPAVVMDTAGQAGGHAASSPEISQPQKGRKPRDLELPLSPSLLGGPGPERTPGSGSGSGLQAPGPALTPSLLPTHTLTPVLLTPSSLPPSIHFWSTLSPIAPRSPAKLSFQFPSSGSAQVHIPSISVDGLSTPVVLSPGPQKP
The procedure, abridged:
as §1

In the next experiment the target is T3, GABPA (Homo sapiens, UniProt Q06546 1-454).
T3 sequence: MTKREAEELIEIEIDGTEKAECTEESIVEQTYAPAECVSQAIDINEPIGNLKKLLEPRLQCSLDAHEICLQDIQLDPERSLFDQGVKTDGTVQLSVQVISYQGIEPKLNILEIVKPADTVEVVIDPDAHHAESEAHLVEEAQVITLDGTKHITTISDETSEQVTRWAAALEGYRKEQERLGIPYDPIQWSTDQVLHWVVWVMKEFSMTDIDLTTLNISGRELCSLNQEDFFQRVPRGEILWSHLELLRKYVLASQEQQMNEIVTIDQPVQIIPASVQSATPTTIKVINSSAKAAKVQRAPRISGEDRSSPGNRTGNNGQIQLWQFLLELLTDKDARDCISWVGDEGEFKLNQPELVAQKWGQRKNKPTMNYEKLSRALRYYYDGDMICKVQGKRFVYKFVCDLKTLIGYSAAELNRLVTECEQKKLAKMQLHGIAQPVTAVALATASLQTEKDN
The procedure, abridged:
as §1

The next experiment addresses T4, ERG (Homo sapiens, UniProt P11308 1-479).
T4 sequence: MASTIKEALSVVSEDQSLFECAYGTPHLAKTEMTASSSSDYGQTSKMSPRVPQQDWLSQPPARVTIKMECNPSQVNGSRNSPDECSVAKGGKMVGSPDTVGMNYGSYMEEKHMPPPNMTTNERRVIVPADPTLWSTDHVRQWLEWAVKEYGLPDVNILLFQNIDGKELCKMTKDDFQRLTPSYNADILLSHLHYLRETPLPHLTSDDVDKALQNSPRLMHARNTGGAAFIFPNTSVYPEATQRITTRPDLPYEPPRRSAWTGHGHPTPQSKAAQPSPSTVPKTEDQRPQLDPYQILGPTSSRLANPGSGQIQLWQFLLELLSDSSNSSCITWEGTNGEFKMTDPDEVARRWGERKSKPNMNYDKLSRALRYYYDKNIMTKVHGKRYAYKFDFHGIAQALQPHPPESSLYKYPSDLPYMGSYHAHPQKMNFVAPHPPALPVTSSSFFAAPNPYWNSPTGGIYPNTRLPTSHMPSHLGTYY
The procedure, abridged:
as §1

For another experiment, the target named is ELF1 (Homo sapiens, UniProt P32519 1-619). The procedure, abridged:
as §1

A further experiment has as its target T5, EHF (Homo sapiens, UniProt Q9NZC4 1-300).
T5 sequence: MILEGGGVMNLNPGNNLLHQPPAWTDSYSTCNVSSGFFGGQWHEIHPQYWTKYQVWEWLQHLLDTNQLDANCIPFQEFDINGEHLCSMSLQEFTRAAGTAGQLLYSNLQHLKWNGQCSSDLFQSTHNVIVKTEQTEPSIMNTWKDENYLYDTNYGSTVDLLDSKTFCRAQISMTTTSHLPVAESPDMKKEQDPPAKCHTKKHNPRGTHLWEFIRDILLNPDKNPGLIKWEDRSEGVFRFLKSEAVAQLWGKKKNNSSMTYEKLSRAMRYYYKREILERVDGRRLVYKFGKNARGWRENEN
The procedure, abridged:
as §1

In another experiment the target is SPI1 (Homo sapiens, UniProt P17947 1-270). The procedure, abridged:
as §1

The next experiment has as its target SPIB (Homo sapiens, UniProt Q01892 1-262). The procedure, abridged:
as §1

A further experiment has as its target T6, ELK3 (Homo sapiens, UniProt P41970 1-407).
T6 sequence: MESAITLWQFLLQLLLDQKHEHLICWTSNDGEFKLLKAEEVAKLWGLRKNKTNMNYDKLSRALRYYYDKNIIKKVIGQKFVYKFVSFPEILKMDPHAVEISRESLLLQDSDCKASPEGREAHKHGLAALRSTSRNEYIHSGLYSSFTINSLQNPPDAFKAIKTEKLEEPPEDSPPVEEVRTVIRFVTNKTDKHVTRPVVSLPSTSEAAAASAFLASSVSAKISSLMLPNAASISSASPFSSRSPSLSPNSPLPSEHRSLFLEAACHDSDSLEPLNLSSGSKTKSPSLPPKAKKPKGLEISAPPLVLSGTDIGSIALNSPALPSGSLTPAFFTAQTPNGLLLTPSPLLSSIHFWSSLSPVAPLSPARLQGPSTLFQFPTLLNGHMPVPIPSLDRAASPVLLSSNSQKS
The procedure, abridged: as §1

Another experiment deals with T7, FEV (Homo sapiens, UniProt Q99581 1-238).
T7 sequence: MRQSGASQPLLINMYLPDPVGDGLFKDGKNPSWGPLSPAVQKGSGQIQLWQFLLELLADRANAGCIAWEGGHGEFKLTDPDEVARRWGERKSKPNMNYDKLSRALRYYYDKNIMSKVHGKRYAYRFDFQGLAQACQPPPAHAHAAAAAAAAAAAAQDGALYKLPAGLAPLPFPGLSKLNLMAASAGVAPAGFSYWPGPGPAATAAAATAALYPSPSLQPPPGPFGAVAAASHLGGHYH
The procedure, abridged:
as §1

The target in a further experiment is ETV5 (Homo sapiens, UniProt P41161 1-510). The procedure, abridged:
as §1

The next experiment has as its target T8, SPIC (Homo sapiens, UniProt Q8N5J4 1-248).
T8 sequence: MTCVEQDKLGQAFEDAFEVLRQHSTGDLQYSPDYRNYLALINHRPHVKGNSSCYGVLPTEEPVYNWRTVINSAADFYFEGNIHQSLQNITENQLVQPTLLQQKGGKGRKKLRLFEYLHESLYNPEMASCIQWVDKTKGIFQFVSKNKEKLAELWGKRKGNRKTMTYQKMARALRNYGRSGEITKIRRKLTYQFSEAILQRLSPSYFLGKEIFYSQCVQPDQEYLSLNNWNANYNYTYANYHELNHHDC
The procedure, abridged:
as §1

In another experiment the target is ELF4 (Homo sapiens, UniProt Q99607 1-663). The procedure, abridged:
as §1

The target of the next experiment is T9, ELK4 (Homo sapiens, UniProt P28324-2 1-405).
T9 sequence: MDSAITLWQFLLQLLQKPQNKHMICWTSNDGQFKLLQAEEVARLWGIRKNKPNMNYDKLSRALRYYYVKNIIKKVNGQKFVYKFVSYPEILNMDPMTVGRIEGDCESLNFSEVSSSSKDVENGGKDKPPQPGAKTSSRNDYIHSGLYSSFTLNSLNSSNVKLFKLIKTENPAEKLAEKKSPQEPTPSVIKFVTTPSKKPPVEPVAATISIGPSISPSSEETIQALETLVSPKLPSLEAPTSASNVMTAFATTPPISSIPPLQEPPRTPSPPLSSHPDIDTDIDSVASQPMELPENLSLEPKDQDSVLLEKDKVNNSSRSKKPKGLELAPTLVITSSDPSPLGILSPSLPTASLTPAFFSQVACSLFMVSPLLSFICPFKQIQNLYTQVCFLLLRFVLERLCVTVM
The procedure, abridged: as §1

Another experiment has as its target T10, ETV2 (Homo sapiens, UniProt O00321 1-342).
T10 sequence: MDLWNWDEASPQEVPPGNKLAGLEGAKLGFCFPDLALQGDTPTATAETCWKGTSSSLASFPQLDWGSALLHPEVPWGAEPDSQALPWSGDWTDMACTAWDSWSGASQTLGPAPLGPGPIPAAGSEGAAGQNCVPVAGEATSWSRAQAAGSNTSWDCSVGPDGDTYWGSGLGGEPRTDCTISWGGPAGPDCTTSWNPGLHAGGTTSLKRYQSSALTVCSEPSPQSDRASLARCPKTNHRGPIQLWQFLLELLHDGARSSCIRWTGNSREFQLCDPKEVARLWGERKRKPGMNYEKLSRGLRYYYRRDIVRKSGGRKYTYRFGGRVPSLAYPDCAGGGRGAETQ
The procedure, abridged:
as §1

In a further experiment the target is T11, ELF3 (Homo sapiens, UniProt P78545 1-371).
T11 sequence: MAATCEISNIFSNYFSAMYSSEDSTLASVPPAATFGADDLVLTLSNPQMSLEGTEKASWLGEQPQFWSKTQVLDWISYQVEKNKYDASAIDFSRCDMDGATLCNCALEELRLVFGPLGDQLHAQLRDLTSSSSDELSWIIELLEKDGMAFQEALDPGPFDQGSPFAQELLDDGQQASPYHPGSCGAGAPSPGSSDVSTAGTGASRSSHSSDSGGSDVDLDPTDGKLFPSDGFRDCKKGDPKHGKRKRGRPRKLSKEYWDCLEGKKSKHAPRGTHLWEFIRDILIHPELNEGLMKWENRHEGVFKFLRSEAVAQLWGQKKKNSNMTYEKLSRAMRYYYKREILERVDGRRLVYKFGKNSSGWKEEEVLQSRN
The procedure, abridged: as §1

A further experiment concerns the target ETV1 (Homo sapiens, UniProt P50549 1-477). The procedure, abridged:
as §1

ELF4, sequence (Q99607 whole entry): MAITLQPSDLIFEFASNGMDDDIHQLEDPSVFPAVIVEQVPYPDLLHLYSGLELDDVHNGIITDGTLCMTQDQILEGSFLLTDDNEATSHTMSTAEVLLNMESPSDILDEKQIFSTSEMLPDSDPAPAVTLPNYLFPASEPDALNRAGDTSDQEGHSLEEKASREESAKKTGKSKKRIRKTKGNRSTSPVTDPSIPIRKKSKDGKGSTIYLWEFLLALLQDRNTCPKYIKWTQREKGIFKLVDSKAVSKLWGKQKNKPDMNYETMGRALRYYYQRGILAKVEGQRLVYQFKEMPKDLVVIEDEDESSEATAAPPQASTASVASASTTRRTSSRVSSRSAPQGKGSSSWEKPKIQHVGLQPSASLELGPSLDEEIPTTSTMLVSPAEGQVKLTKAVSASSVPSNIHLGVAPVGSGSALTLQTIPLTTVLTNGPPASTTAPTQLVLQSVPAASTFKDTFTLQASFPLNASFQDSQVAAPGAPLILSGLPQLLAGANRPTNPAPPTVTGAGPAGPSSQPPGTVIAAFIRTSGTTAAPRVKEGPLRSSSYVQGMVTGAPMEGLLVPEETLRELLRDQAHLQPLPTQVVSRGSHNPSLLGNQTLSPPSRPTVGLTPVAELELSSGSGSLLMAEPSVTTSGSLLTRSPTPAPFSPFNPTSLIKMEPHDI
SPIB, sequence (Q01892 whole entry): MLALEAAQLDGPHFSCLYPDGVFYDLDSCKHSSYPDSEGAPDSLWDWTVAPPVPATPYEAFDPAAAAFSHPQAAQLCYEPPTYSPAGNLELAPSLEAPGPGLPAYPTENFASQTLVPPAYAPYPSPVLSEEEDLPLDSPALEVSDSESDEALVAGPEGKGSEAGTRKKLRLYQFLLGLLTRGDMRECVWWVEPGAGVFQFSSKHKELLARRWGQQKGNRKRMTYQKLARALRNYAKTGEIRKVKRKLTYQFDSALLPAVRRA
ETV5, sequence (P41161 whole entry): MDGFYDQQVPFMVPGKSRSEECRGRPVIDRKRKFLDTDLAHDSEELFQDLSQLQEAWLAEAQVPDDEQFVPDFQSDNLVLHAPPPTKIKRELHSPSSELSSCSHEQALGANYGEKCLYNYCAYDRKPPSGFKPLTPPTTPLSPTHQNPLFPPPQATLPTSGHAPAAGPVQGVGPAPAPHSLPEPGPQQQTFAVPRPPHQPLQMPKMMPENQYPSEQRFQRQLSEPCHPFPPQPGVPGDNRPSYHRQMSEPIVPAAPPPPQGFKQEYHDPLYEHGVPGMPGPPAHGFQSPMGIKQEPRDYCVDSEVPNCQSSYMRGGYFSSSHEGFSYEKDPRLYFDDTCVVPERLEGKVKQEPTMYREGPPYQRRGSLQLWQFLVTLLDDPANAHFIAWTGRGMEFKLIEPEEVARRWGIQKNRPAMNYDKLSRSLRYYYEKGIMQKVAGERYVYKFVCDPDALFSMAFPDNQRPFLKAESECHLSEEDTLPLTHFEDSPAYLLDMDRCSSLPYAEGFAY
ELF1, sequence (P32519 whole entry): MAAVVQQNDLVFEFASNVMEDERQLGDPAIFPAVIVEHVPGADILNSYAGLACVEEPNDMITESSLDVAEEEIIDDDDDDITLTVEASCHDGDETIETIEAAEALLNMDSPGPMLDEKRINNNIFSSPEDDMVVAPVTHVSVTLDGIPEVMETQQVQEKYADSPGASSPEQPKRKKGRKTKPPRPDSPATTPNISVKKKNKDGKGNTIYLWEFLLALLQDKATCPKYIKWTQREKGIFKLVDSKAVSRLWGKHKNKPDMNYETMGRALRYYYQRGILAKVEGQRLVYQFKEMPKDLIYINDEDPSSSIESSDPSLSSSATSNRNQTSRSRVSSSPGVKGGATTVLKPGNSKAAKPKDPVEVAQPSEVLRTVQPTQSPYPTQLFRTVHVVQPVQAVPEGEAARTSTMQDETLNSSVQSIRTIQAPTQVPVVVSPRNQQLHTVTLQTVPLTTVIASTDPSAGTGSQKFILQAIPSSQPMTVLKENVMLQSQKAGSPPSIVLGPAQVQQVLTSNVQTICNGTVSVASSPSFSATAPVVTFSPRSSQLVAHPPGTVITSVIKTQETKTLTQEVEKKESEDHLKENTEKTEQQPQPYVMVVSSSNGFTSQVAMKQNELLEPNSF
ETV1, sequence (P50549 whole entry): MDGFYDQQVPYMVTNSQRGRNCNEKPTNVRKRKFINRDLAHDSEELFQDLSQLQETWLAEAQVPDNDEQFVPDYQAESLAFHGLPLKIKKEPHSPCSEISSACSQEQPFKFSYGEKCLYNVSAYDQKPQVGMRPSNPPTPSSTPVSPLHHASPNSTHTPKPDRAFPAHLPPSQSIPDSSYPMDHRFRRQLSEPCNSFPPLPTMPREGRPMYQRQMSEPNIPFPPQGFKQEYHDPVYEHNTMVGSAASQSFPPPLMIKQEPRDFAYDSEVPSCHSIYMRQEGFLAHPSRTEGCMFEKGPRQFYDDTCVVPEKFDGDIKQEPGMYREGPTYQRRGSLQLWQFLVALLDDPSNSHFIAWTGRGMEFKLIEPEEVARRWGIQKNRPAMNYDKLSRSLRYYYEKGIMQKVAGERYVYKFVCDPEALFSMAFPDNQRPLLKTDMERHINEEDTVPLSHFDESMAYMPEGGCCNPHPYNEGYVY

As for CCCACA, the binding signal was 1.13 fold enrichment (6-mer frequency, TF over GST control) with FLI1; 1.12 fold enrichment (6-mer frequency, TF over GST control) with ELK1; 1.26 fold enrichment (6-mer frequency, TF over GST control) in the experiment with GABPA; 1.07 fold enrichment (6-mer frequency, TF over GST control) in the experiment with ERG; 1.17 fold enrichment (6-mer frequency, TF over GST control) with ELF1; 1.12 fold enrichment (6-mer frequency, TF over GST control) in the experiment with EHF. Moreover, the binding signal in the experiment with SPI1 is 1.08 fold enrichment (6-mer frequency, TF over GST control); with SPIB it was 1.1 fold enrichment (6-mer frequency, TF over GST control); with ELK3, 1.08 fold enrichment (6-mer frequency, TF over GST control); with FEV, 1.17 fold enrichment (6-mer frequency, TF over GST control); in the experiment with ETV5, 1.14 fold enrichment (6-mer frequency, TF over GST control); with SPIC, 1.2 fold enrichment (6-mer frequency, TF over GST control). For the same sequence, the binding signal was 1.15 fold enrichment (6-mer frequency, TF over GST control) with ELF4; 1.1 fold enrichment (6-mer frequency, TF over GST control) with ELK4; 1.1 fold enrichment (6-mer frequency, TF over GST control) with ETV2; 1.14 fold enrichment (6-mer frequency, TF over GST control) in the experiment with ELF3; 1.07 fold enrichment (6-mer frequency, TF over GST control) with ETV1.

As for GTACCT, the binding signal in the experiment with FLI1 is 1.36 fold enrichment (6-mer frequency, TF over GST control); with ELK1 it was 1.16 fold enrichment (6-mer frequency, TF over GST control); in the experiment with GABPA it was 1.26 fold enrichment (6-mer frequency, TF over GST control); in the experiment with ERG it was 1.16 fold enrichment (6-mer frequency, TF over GST control); with ELF1, 1.22 fold enrichment (6-mer frequency, TF over GST control); with EHF, 1.29 fold enrichment (6-mer frequency, TF over GST control). Moreover, the binding signal in the experiment with SPI1 was 1.12 fold enrichment (6-mer frequency, TF over GST control); with SPIB, 1.18 fold enrichment (6-mer frequency, TF over GST control); with ELK3, 1.1 fold enrichment (6-mer frequency, TF over GST control); in the experiment with FEV, 1.14 fold enrichment (6-mer frequency, TF over GST control); with ETV5, 1.26 fold enrichment (6-mer frequency, TF over GST control); in the experiment with SPIC, 1.44 fold enrichment (6-mer frequency, TF over GST control). The binding signal in the experiment with ELF4 was 1.23 fold enrichment (6-mer frequency, TF over GST control); with ELK4, 1.25 fold enrichment (6-mer frequency, TF over GST control); with ETV2 it was 1.32 fold enrichment (6-mer frequency, TF over GST control); with ELF3, 1.57 fold enrichment (6-mer frequency, TF over GST control); with ETV1, 1.27 fold enrichment (6-mer frequency, TF over GST control).
